Source: PubChem BioAssay
The full list was thinned out, with hits kept by preference.
Shiga inhibitor – A qHTS for Small Molecule Inhibitors of Shiga Toxin; inhibition, % at 38.7 µM; hit rate 9.2% among 290,000; AID 2315, 2010; Vero cells, Shiga toxin protein synthesis inhibition reporter; in the data active = inhibition mostly above about 28%, no sharp cut-off; inactive = mostly below about 43%
VACV mCherry inh – qHTS for Stage-Specific Inhibitors of Vaccinia Orthopoxvirus: mCherry Reporter Primary qHTS; Vaccinia virus mCherry reporter infection, fluorescence; hit rate 0.63% among 310,000; Potency, µM (highest dose often 36.5 µM), actives largely listed as inhibitors; AID 720579, 2013; calls by dose curve; tested in A549 cells; also: nearly all actives have a fitted effect of over 35% in size
CHX counter – Cycloheximide Counterscreen for Small Molecule Inhibitors of Shiga Toxin; cell reporter, cycloheximide protein synthesis inhibition counterscreen; max response, %; hit rate 12% among 300,000; in the data active = max response mostly above about 13%, no sharp cut-off; inactive = mostly below about 14%; also: read at 38.3 µM for the half of the compounds with a filed dose
Lassa entry inh – qHTS for Inhibitors of binding or entry into cells for Lassa Virus | Lassa virus pseudotype entry inhibition, cell reporter | hit rate 1.2% among 300,000 | Potency, µM (series often up to 37.9 µM), usual class: inhibitors; calls by dose curve; tested in HEK293 cells; also: nearly all actives have a fitted effect of over 50% in size
VACV Venus inh – qHTS for Stage-Specific Inhibitors of Vaccinia Orthopoxvirus: Venus Reporter Primary qHTS | Vaccinia virus Venus reporter expression, fluorescence | Potency, µM (titrated, usually from 36.5 µM), hits mostly inhibitors | hit rate 0.46% among 330,000 | AID 720580, 2013; calls by dose curve; tested in A549 cells; also: nearly all actives have a fitted effect of over 30% in size
MARV entry inh – qHTS for inhibitors of binding or entry into cells for Marburg Virus. hit rate 1.8% among 300,000. Potency, µM (doses to about 37.8 µM), hits mostly inhibitors. Marburg virus pseudotyped entry inhibition, cell reporter; calls by dose curve; tested in HEK293 cells
Each line names hits and unclear results; the compound was inactive in the other large screens; ! = not active in a repeat.

COc1ccc(NC(=O)C2(C)CCN2Cc2ccc(C(C)C)cc2)cc1OC (stereo not drawn)	none (no result: Shiga inhibitor, CHX counter, Lassa entry inh, MARV entry inh)
N#Cc1cnc2nc(SCc3ccccc3)nn2c1	Shiga inhibitor 70, CHX counter 35, Lassa entry inh inconclusive, MARV entry inh inconclusive
COc1cccc2c(=O)n(CC(=O)NC3CCCCC3)ccc12	CHX counter 9.8 (no result: Lassa entry inh, MARV entry inh)
O=C(NCC1CC1)c1ccc2c3n(nc2c1)-c1ccc(Cl)cc1CO3	none (no result: Shiga inhibitor, CHX counter, Lassa entry inh, MARV entry inh)
CC1CCCC(C)N1C(=O)Cn1cc(/C=C2/C(=O)Nc3ccccc32)c2ccccc21 (stereo not drawn)	Lassa entry inh inconclusive, VACV Venus inh inconclusive, MARV entry inh inconclusive
N#CC(=C1CCCC1)c1nc(-c2cc3ccccc3oc2=O)cs1	Shiga inhibitor 50.7, CHX counter 32.3, Lassa entry inh inconclusive, MARV entry inh inconclusive
Cc1cc(NC(=O)CCl)nn1C	VACV mCherry inh inconclusive, Lassa entry inh inconclusive, VACV Venus inh inconclusive, MARV entry inh 7.9µM
CCN(CC)S(=O)(=O)c1ccc2oc(C(=O)Nc3ccc(Br)cc3F)c(C)c2c1	VACV mCherry inh inconclusive, VACV Venus inh inconclusive (no result: Shiga inhibitor, CHX counter, MARV entry inh)
O=C(Nc1ccc(Cl)c(Cl)c1)c1cccnc1	CHX counter 35 (no result: Shiga inhibitor, VACV mCherry inh, Lassa entry inh, VACV Venus inh, MARV entry inh)
CCOC(=O)c1oc2cc(O)c(CC)cc2c(=O)c1-c1cscn1	none
O=C(NNC(=O)c1cccs1)c1ccc(F)cc1	Shiga inhibitor 50, CHX counter 22
COC(=O)c1sc(-c2ccccc2)cc1NC(=O)c1cccc(Cl)c1	none (no result: Shiga inhibitor, CHX counter)
Cc1nc2nc(SCC(=O)C(C)(C)C)[nH]c2cc1Br	Lassa entry inh inconclusive (no result: VACV mCherry inh)
CC(=O)Nc1ccc(Nc2ncnc3ccccc23)cc1	CHX counter 14.2 (no result: VACV mCherry inh, Lassa entry inh, VACV Venus inh, MARV entry inh)
CC[C@@]1(O)C(=O)OCc2c1cc1n(c2=O)Cc2cc3ccccc3nc2-1	VACV mCherry inh inconclusive, Lassa entry inh inconclusive, VACV Venus inh inconclusive, MARV entry inh 0.025µM
COc1cc2c(cc1C1C(C#N)=C(N)OC3=C1C(=O)CC(C)(C)C3)OCO2 (stereo not drawn)	none (no result: Shiga inhibitor, VACV mCherry inh, Lassa entry inh, VACV Venus inh, MARV entry inh)
CCOC(=O)C1=C(CSc2nc(-c3ccccc3)ccc2C#N)OC(N)=C(C#N)C1c1cccnc1 (stereo not drawn)	Shiga inhibitor 92, CHX counter 42 (no result: VACV mCherry inh)
Cc1cccc(NC(=O)CCCn2c(C)c3cnn(-c4ccccc4)c(=O)c3c2C)c1C	none (no result: Shiga inhibitor, CHX counter)
Cc1cc(C)c2nc(NNC(=O)c3ccc(S(=O)(=O)N4CCCC(C)C4)cc3)sc2c1 (stereo not drawn)	VACV mCherry inh 4µM, Lassa entry inh inconclusive, VACV Venus inh inconclusive, MARV entry inh inconclusive
Cc1ccc(CCNC(=O)c2ccc3nc(N4CCC(C)CC4)sc3c2)cc1	Lassa entry inh inconclusive (no result: Shiga inhibitor, CHX counter)
C/C(=C\C(=O)c1ccc(C)o1)Nc1ccc2c(c1)OCO2	Shiga inhibitor 49, CHX counter 23 (no result: VACV mCherry inh, VACV Venus inh)
Nc1ccc(/C=C/c2ccnc3ccccc23)cc1[N+](=O)[O-]	none (no result: Shiga inhibitor, CHX counter, Lassa entry inh, MARV entry inh)
O=S(=O)(NC1CCCCC1Oc1ccccc1)c1ccccc1 (stereo not drawn)	MARV entry inh inconclusive
Cc1ccccc1C1(CC(=O)N2CCOCC2)CC(=O)N(Cc2cccnc2)C1=O (stereo not drawn)	none (no result: Shiga inhibitor, CHX counter, Lassa entry inh, MARV entry inh)
Cc1ccc(CC2C(=O)N(c3ccc(C)cc3)C(=O)C2C)cc1 (stereo not drawn)	Shiga inhibitor 80, CHX counter 47
O=C(CSc1nc(-c2ccc(F)cc2)cc(C(F)(F)F)n1)NCc1ccccc1	VACV mCherry inh inconclusive, Lassa entry inh inconclusive, MARV entry inh inconclusive (no result: Shiga inhibitor, CHX counter)
NC1=NC(=Nc2ccc(Cl)cc2)c2ccccc21	CHX counter 47
COc1cc(/C=N/N2CCN(c3ccccc3OC)CC2)ccc1OC(C)=O	CHX counter 19, Lassa entry inh inconclusive (no result: Shiga inhibitor)
COc1ccc(Br)cc1CNC(=O)Cc1cccs1	CHX counter 20.8, MARV entry inh inconclusive
CCOc1ccccc1-n1nnc(S(=O)(=O)c2ccc(C)cc2)c1N	Lassa entry inh inconclusive (no result: Shiga inhibitor, CHX counter)
Cc1cc2oc(C(=O)Nc3ccc(S(=O)(=O)Nc4ncccn4)cc3)cc(=O)c2cc1Cl	none (no result: Lassa entry inh, MARV entry inh)
Cc1ccc(OC(=O)C2c3ccccc3Oc3ccccc32)cc1C	Lassa entry inh 18µM, MARV entry inh inconclusive (no result: VACV mCherry inh, VACV Venus inh)
CCc1nc2cc(C(=O)N(C)CC3COCCO3)cc(NC(=O)c3ccccc3OC)c2n1C (stereo not drawn)	none (no result: Shiga inhibitor, CHX counter, Lassa entry inh, MARV entry inh)
Cc1cc(C)c(C#N)c(OCC(=O)c2ccccc2)n1	CHX counter 39
O=C(NCCN1CCCCC1)c1cc(OCC(F)(F)F)ccc1OCC(F)(F)F	VACV mCherry inh inconclusive
CN(C)c1nc2cc3c(cc2cc1CN(CC1CCCO1)C(=O)c1cccc(F)c1)OCO3 (stereo not drawn)	none (no result: Shiga inhibitor, CHX counter, Lassa entry inh, MARV entry inh)
O=c1[nH]c2ccccc2nc1/C=C/c1ccccc1	Shiga inhibitor 59, CHX counter 45
CSc1ccccc1OCc1cc(C(=O)N(C)C(C)c2ccccn2)no1 (stereo not drawn)	Lassa entry inh inconclusive
COc1ccc(CCC(C)Nc2cccc(F)c2)cc1 (stereo not drawn)	CHX counter 18 (no result: VACV mCherry inh, VACV Venus inh)
Cc1ccc(O)c(C(=O)c2cnn(-c3ccccc3)c2)c1	Shiga inhibitor 108, CHX counter 27, MARV entry inh inconclusive
COc1ccccc1C(=O)N/N=C/c1ccc2c(c1)OCO2	Shiga inhibitor 89, CHX counter 35, Lassa entry inh inconclusive, MARV entry inh inconclusive
CC1CCN(C(=S)SCc2nc(N)nc(Nc3ccccc3)n2)CC1	Shiga inhibitor 35, CHX counter 25 (no result: VACV mCherry inh, Lassa entry inh, VACV Venus inh, MARV entry inh)
C/C(=N\Nc1ccc(C#N)cc1[N+](=O)[O-])c1ccc(C)o1	none
CC(=O)OC(C)(C)/C=C/C(=O)[C@](C)(O)[C@H]1[C@H](O)C[C@@]2(C)[C@@H]3CC=C4[C@H](C[C@H](O)C(=O)C4(C)C)[C@]3(C)C(=O)C[C@]12C	VACV mCherry inh inconclusive, Lassa entry inh 0.29µM, VACV Venus inh 8.9µM, MARV entry inh inconclusive
COc1ccc(S(=O)(=O)NCC(c2cccnc2)N2CCN(c3ccc(F)cc3)CC2)cc1C (stereo not drawn)	Lassa entry inh inconclusive, VACV Venus inh inconclusive, MARV entry inh inconclusive (no result: VACV mCherry inh)
Cc1ccc(/C=C2\SC(=S)N(/N=C/c3cc([N+](=O)[O-])ccc3O)C2=O)o1	CHX counter 19
CO/N=C/CC(=O)c1cnc(-c2ccc(Cl)cc2)s1	Shiga inhibitor 72.9, CHX counter 21.9, Lassa entry inh inconclusive
CCn1c(-c2ccc(F)cc2)cnc1SCC(=O)N1CCCCC1C (stereo not drawn)	Shiga inhibitor 92.8, CHX counter 41.1 (no result: VACV mCherry inh, Lassa entry inh, VACV Venus inh, MARV entry inh)
CCCCN(C)CCNC(=O)c1ccc(Cn2c(=S)[nH]c3ccc(Br)cc3c2=O)cc1	MARV entry inh inconclusive
C#CCOc1ccccc1/C=N/NC(=O)c1ccccc1OCc1ccccc1	none (no result: VACV mCherry inh, Lassa entry inh, VACV Venus inh, MARV entry inh)
COCCS(=O)(=O)N(Cc1ccc(Br)cc1)[C@@H](C)C(=O)OC	VACV mCherry inh inconclusive, VACV Venus inh 7.1µM (no result: Shiga inhibitor, CHX counter, Lassa entry inh, MARV entry inh)
CC(C)c1ccc(NC(=O)C2CC(=O)Nc3nc4ccccc4n32)cc1 (stereo not drawn)	CHX counter 23 (no result: Lassa entry inh, MARV entry inh)
Cc1nn(Cc2ccc(Cl)c(Cl)c2)c(C)c1NC(=O)c1cc(CC(C)C)on1	VACV mCherry inh 11µM, VACV Venus inh inconclusive (no result: Lassa entry inh, MARV entry inh)
CCc1ccc(NC(=O)c2ccccc2NC(=O)C2CCCO2)cc1 (stereo not drawn)	CHX counter 65, MARV entry inh inconclusive
O=C(NCCCn1cccn1)C1CCC(=O)N(Cc2ccccc2F)C1 (stereo not drawn)	none (no result: VACV mCherry inh, Lassa entry inh, VACV Venus inh, MARV entry inh)
O=C(CCN1C(=O)c2ccccc2C1=O)N1CCN(c2ccccc2)CC1	none (no result: VACV mCherry inh, VACV Venus inh)
CSc1ccc(/C=N/n2c(C)cc(C)cc2=O)cc1	Shiga inhibitor 112, CHX counter 27 (no result: VACV mCherry inh, VACV Venus inh)
